Consider 51 compounds from PubChem BioAssay AID651658 (Broad Institute, 2012).

In all, about 340,000 compounds went through this assay and about 5,100 (1.5%) were called active.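 The calls were made as follows: active = mean Tm shift, scaled 0 neutral to 100 positive control, at about 1.3% or above, every replicate too (limit read from the data); inconclusive = no clear call, values can overlap the other calls; inactive = the rest.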 Only a selection was taken, and actives are over-represented in it overall.

Fibroblast growth factor 22 (Homo sapiens), sequence (Q9HCT0 whole entry, looked up): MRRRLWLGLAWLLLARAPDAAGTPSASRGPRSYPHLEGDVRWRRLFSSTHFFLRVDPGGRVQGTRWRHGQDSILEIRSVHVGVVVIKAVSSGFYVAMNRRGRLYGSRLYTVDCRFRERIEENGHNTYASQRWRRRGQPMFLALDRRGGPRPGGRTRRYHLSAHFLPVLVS

The test has as its target Fibroblast growth factor 22 (Homo sapiens) (UniProt Q9HCT0). The test is described as follows: FGF22 ligand-induced thermal stabilization – biophysical, thermal shift, single point, FGF22 synaptogenesis inhibitor project, primary screen (AID 651658). The note with it: recombinant FGF22 thermal shift, SYPRO orange fluorescence; at 9.99 µM; active compounds read high; percent of sucrose octasulfate shift, DMSO zero.
Consider `CCC(CC)NC(=O)/C=C/c1cccc([N+](=O)[O-])c1`, for which the activity (Tm shift, normalised) is -0.166% (inactive).
With `CCCC(=O)Nc1ccc2c(c1)C(=O)N(C)C[C@H](OC)[C@H](C)CN(C(=O)c1ccccn1)[C@H](C)CO2`, the activity (Tm shift, normalised) is -0.212% (inactive).
Regarding `CCOc1ccc(NC(=O)CSc2nc3c(c(=O)n2-c2ccccc2OC)SCC3)cc1`, the activity (Tm shift, normalised) is -0.136% (inactive).
Turning to `CCC(C)N(C(=O)COC(=O)C1C(C(=O)OC)=C(C)NC(C)=C1C(=O)OC)C1CCS(=O)(=O)C1` (stereo unspecified), the activity (Tm shift, normalised) was 43.2% (active).
Take `Cc1cccc(CN2CCN(C3CN(Cc4cn(Cc5cc(C)cc(C)c5)nn4)S(=O)(=O)C3)CC2)c1` (stereo unspecified): the activity (Tm shift, normalised) is -0.326% (inactive).
As for `CN1C(=O)CC(c2ccccc2)C1=O` (stereo unspecified), the figure is 0.006% (inactive).
Consider `S=C(Nc1ccc(Br)cc1Cl)N1CCC2(CC1)OCCO2`, for which the activity (Tm shift, normalised) was 43.8% (active).
As for `N#C[C@@H]1[C@@H](c2ccccc2)[C@H](CO)N1C(=O)c1cc(Cl)cc(Cl)c1`, the activity (Tm shift, normalised) is -0.051% (inactive).
Consider `Cc1ccc(NC(=O)c2cccnc2C(=O)Nc2ccc(C)cc2)cc1`, for which the activity (Tm shift, normalised) was 0.363% (inactive).
For `CCCCn1c(N)c(N(CC)C(=O)/C=C/c2ccco2)c(=O)[nH]c1=O` the value was 0.345% (inactive).
For the compound `O=C(CC(=O)c1cccnc1)c1ccccc1`, the activity (Tm shift, normalised) was -0.031% (inactive).
With `CCSc1nc2sc3c(c2c(=O)[nH]1)CC(C)(C)OC3`, the activity (Tm shift, normalised) was -0.053% (inactive).
Take `C[C@H]1CN([C@@H](C)CO)C(=O)CCCn2nncc2CO[C@H]1CN(C)S(=O)(=O)c1ccccc1C#N`: the activity (Tm shift, normalised) is -0.016% (inactive).
For `CCCCNC(=O)N1CCN(S(C)(=O)=O)CC1`, the activity (Tm shift, normalised) was 43% (active).
`O=C(CNC(=O)c1ccco1)NNC(=O)c1ccc(Br)cc1`: the activity (Tm shift, normalised) was -0.466% (inactive).
Take `Cc1ccc(S(=O)(=O)N(C)C[C@@H]2Oc3c(NC(=O)c4nc5ccccc5s4)cccc3C(=O)N([C@H](C)CO)C[C@@H]2C)cc1`: the activity (Tm shift, normalised) was -0.725% (inactive).
On to `Cc1ccc(NC(=O)C(c2ccccc2)N2CCN(C(=O)c3ccco3)CC2)cc1` (stereo unspecified), for which the activity (Tm shift, normalised) is -0.162% (inactive).
`O=C(c1ccncc1)N1C[C@H]2[C@@H](c3ccccc31)[C@H](CO)N2C(=O)Nc1ccc(F)cc1`: the activity (Tm shift, normalised) is -0.662% (inactive).
In the case of `Oc1ccc(-c2nnc(Nc3ccccc3)c3ccccc23)cc1`, the activity (Tm shift, normalised) was 0.298% (inactive).
Consider `Cc1cc(C)n(S(=O)(=O)c2cccc([N+](=O)[O-])c2)n1`, for which the activity (Tm shift, normalised) was -0.005% (inactive).
As for `CCCCN(C(=O)/C=C/c1ccco1)c1c(N)n(CC(C)C)c(=O)[nH]c1=O`, the activity (Tm shift, normalised) is 43.9% (active).
As for `CN1C[C@H](O)COC[C@H]2O[C@H](CC(=O)NC3CCC3)CC[C@@H]21`, the activity (Tm shift, normalised) is 0.225% (inactive).
Regarding `O=C(NCC[C@@H]1CC[C@H](NC(=O)C2CC2)[C@H](CO)O1)c1cnccn1`, the activity (Tm shift, normalised) was 0.118% (inactive).
As for `C[C@H](CO)N1C[C@H](C)[C@H](CN(C)C(=O)NC2CCCCC2)Oc2c(NC(=O)C3CC3)cccc2C1=O`, the activity (Tm shift, normalised) is -0.273% (inactive).
On to `O=C(NNC(=O)c1ccc(Cl)cc1Cl)c1cccs1`, for which the activity (Tm shift, normalised) is 43.3% (active).
Consider `COc1cccc(/C=N/Nc2cc(C)nc(-c3ccccc3O)n2)c1O`, for which the activity (Tm shift, normalised) is 43% (active).
Take `CCOc1ccc(NC(=O)COc2ccc(C(=O)NC3CCCc4ccccc43)cc2OC)cc1` (stereo unspecified): the activity (Tm shift, normalised) is 0.171% (inactive).
In the case of `CO[C@H]1CN(C)C(=O)c2cc(NC(=O)C3CCC3)ccc2OC[C@H](C)N(CC2CCCCC2)C[C@@H]1C`, the activity (Tm shift, normalised) is 0.141% (inactive).
On to `COc1cccc(CN2CCNC(=O)C2CC(=O)N(C)CCc2ccccn2)c1` (stereo unspecified), for which the activity (Tm shift, normalised) is 43% (active).
As to `Cc1cc(C)n(-c2ccc(C(=O)O)cc2[N+](=O)[O-])n1`, the activity (Tm shift, normalised) is 43.1% (active).
Turning to `O=C(OCc1ccc(-c2ccccc2)cc1)c1cccc(O)c1`, the activity (Tm shift, normalised) was -0.21% (inactive).
On to `COC(=O)C1=C(N)Oc2cc(C)[nH]c(=O)c2C1c1ccc(Cl)cc1` (stereo unspecified), for which the activity (Tm shift, normalised) is -0.032% (inactive).
For `O=C(CN1C(=O)NC2(CCCCCC2)C1=O)NCc1ccc(F)cc1`, the activity (Tm shift, normalised) is 0.013% (inactive).
With `CO[C@H]1CN(C)C(=O)c2cc(NC(=O)Nc3cccc(F)c3)ccc2OC[C@@H](C)N(C)C[C@H]1C`, the activity (Tm shift, normalised) is 0.028% (inactive).
In the case of `COc1ccc(CCN2C(=O)[C@@]3(Cc4ccccc42)c2ccccc2C(=O)N(Cc2ccccc2C(F)(F)F)[C@H]3c2ccc(CO)cc2)cc1`, the activity (Tm shift, normalised) is -0.145% (inactive).
For `CCc1ccccc1NC(=O)Cc1cn(C)c2ccccc12`, the activity (Tm shift, normalised) was 43.6% (active).
In the case of `O=C(Nc1ccccc1C(=O)Nc1ccncc1)c1ccc([N+](=O)[O-])cc1`, the activity (Tm shift, normalised) was -0.016% (inactive).
Turning to `COc1ccccc1-c1cnc2c(c1)C(=O)N([C@@H](C)CO)C[C@H](C)[C@H](CN(C)CC1CCOCC1)O2`, the activity (Tm shift, normalised) was 0.358% (inactive).
For `C[C@@H]1CN([C@H](C)CO)S(=O)(=O)c2ccc(C3=CCCC3)cc2O[C@@H]1CN(C)C(=O)C1CCC1` the value was 0.141% (inactive).
For `C/C=C/c1ccc([C@@H]2[C@@H](CO)N(C(=O)c3ccccc3)C23CN(C(C)=O)C3)cc1`, the activity (Tm shift, normalised) is -0.191% (inactive).
As for `CO[C@@H]1CN(C)C(=O)c2cc(NC(C)=O)ccc2OC[C@H](C)N(C(=O)CC2CC2)C[C@@H]1C`, the activity (Tm shift, normalised) was 0.119% (inactive).
Regarding `COc1ccc(S(=O)(=O)N[C@H]2CC[C@H](CCn3cc(C(C)C)nn3)O[C@@H]2CO)cc1`, the activity (Tm shift, normalised) was 0.529% (inactive).
`COc1ccc2c3c(n(C)c2c1)[C@@H](CO)NCC31CCN(CC2CCCC2)CC1`: the activity (Tm shift, normalised) was -0.076% (inactive).
For `CNC(=O)C[C@H]1C(=O)N(c2ccc(OC)cc2)C[C@@H]1Cc1ccccc1` the value was 43.3% (active).
Regarding `Cc1ccc(S(=O)(=O)N(C)C[C@@H]2Oc3ccc(NC(=O)c4ccncc4)cc3CC(=O)N([C@H](C)CO)C[C@H]2C)cc1`, the activity (Tm shift, normalised) is -0.013% (inactive).
As to `COc1ccc(-c2ccc3c(n2)CCCN3S(=O)(=O)c2ccc(C)cc2)cc1`, the activity (Tm shift, normalised) was 48.4% (active).
With `CC1(C)CC(=O)C(CC(=O)N2CCC(Cc3ccccc3)CC2)C(=O)C1`, the activity (Tm shift, normalised) is 41.9% (inactive).
Take `CC=Cc1ccc2n(c1=O)C[C@@H]1[C@@H](CO)[C@H](C(=O)N[C@@H](C)c3ccccc3)[C@H]2N1Cc1ccncc1` (mixture of isomers): the activity (Tm shift, normalised) was -0.334% (inactive).
On to `C[C@H](CO)N1C[C@H](C)[C@H](CN(C)C(=O)Cc2ccccn2)Oc2ncc(-c3cncnc3)cc2C1=O`, for which the activity (Tm shift, normalised) was -0.28% (inactive).
As to `COc1cc(C(=O)Nn2c(CC(C)C)nc3ccccc3c2=O)cc(OC)c1OC`, the activity (Tm shift, normalised) is 0.375% (inactive).
As for `N#CCSc1nc(-c2ccccc2)nc2ccc(F)cc12`, the figure is -0.193% (inactive).
